This is part of a sample that, as a whole, favours compounds with a hit. Of some 83,000 tested, about 20% had one in any assay.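 A percent growth of 40 corresponds to 60% growth inhibition; 0 means no net growth; -100 means all cells died. Active threshold: below 10.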 Unmarked numbers belong to inactive results. Activity calls are given as the source filed them.
system: RPMI-8226 leukemia; assay: NCI-60 one-dose screen, 48 h (100 = growth as untreated, 0 = no growth, -100 = all killed); settings: 10 µM unless noted

| Structure (SMILES) | growth [%] |
| --- | --- |
| CCC(C)CC(C)C(=O)c1c(O)ccn(OC)c1=O (stereo unspecified) | 69.3 |
| NNC(=O)NO | 109 |
| COc1ccc(C2CC(c3cccc(Nc4ccnc5cc(Cl)ccc45)c3)=NN2C=O)cc1 (stereo unspecified) | 21.5 |
| C=CC1=C(C(=O)O)N2C(=O)[C@@H](NC(=O)/C(=N\O)c3csc(N)n3)[C@H]2SC1 (stereo in doubt) | 113 |
| CC(=O)Oc1ccc(C2OC(c3ccc4ccccc4c3OC(C)=O)=NN2C(C)=O)c(OC(C)=O)c1 (stereo unspecified) | 21.2 |
| Cc1ccc(NC(=O)COC(=O)c2ccc(S(=O)(=O)N3CCCCCC3)cc2)cc1 | 97.6 |

system: OVCAR-8 ovarian; assay: as above; settings: 10 µM unless noted

| Structure (SMILES) | growth |
| --- | --- |
| COc1ccc(COC(C)=O)cc1 | 106% |
| COC(=O)CCC1=C(CC(=O)OC)C(C)=N/C1=C\c1[nH]c(-c2ccc[nH]2)cc1OC | 9.85% (active) |
| O=C(/C(=N/O)S(=O)(=O)c1ccccc1)c1cccs1 | 104% |
| COc1cc(OC)c2cc(C(=O)O)c(=O)oc2c1 | 94.4% |
| CN(CCOc1ccc(CC2SC(=O)NC2=O)cc1)c1ccccn1 (stereo unspecified) | 91.9% |
| CCC(C)CC(C)C(=O)c1c(O)ccn(O)c1=O (stereo unspecified) | 17.8% |
| O=C(CSc1nc2c(n1Nc1ccccc1)-c1ccccc1SC2)Nc1nc(-c2ccc(Cl)cc2)cs1 | 57.3% |
| Cc1[nH]n(C(N)=S)c(=O)c1N=Nc1ccc(F)c(Cl)c1 | 91.2% |
| Clc1cccc(Cc2cn3cc(-c4ccccc4)nc3s2)c1 | 53.4% |
| NC(=O)N/N=C/c1ccc(Br)o1 | 107% |

Reference: PubChem BioAssay (NCI)
